# Laboratory results as given in PMC11062922 (Nature Chemical Biology, 2023).
# Key:
# Parameters in all cases: species or system human, MV4-11 + K-562 + COLO205 + SK-N-BE2 + OVCAR-8
# [1] = test system: AURKA; conditions: read-out: apparent Kd; compound concentrations: 100 nM and 1000 nM (sheet 'Samples'), CATDS: 7.2357375689978506E-2; n = 1
# [2] = test system: AURKB; conditions: read-out: apparent Kd; compound concentrations: 100 nM and 1000 nM (sheet 'Samples'), CATDS: 8.33802174361232E-2; n = 1
# [3] = test system: BTK; conditions: read-out: apparent Kd; compound concentrations: 100 nM and 1000 nM (sheet 'Samples'), CATDS: 2.7906188232160099E-2; n = 1
# [4] = test system: CDK6; conditions: read-out: apparent Kd; compound concentrations: 100 nM and 1000 nM (sheet 'Samples'), CATDS: 2.6039683989772199E-2; n = 1
# [5] = test system: DDR1; conditions: read-out: apparent Kd; compound concentrations: 100 nM and 1000 nM (sheet 'Samples'), CATDS: 3.3765649508464002E-2; n = 1
# [6] = test system: DDR2; conditions: read-out: apparent Kd; compound concentrations: 100 nM and 1000 nM (sheet 'Samples'), CATDS: 2.4811754642975199E-2; n = 1
# [7] = test system: EPHA1; conditions: read-out: apparent Kd; compound concentrations: 100 nM and 1000 nM (sheet 'Samples'), CATDS: 5.8966427250755599E-2; n = 1
# [8] = test system: EPHA2; conditions: read-out: apparent Kd; compound concentrations: 100 nM and 1000 nM (sheet 'Samples'), CATDS: 2.87381973097037E-2; n = 1
# [9] = test system: EPHA5; conditions: read-out: apparent Kd; compound concentrations: 100 nM and 1000 nM (sheet 'Samples'), CATDS: 2.6468271871748401E-2; n = 1
# [10] = test system: EPHA7; conditions: read-out: apparent Kd; compound concentrations: 100 nM and 1000 nM (sheet 'Samples'), CATDS: 2.4521911619802599E-2; n = 1
# [11] = test system: EPHB1; conditions: read-out: apparent Kd; compound concentrations: 100 nM and 1000 nM (sheet 'Samples'), CATDS: 4.12835328689228E-2; n = 1
# [12] = test system: EPHB3; conditions: read-out: apparent Kd; compound concentrations: 100 nM and 1000 nM (sheet 'Samples'), CATDS: 2.2990547954998001E-2; n = 1
# [13] = test system: EPHB4; conditions: read-out: apparent Kd; compound concentrations: 100 nM and 1000 nM (sheet 'Samples'), CATDS: 2.6241533264211699E-2; n = 1
# [14] = test system: EPHB6; conditions: read-out: apparent Kd; compound concentrations: 100 nM and 1000 nM (sheet 'Samples'), CATDS: 2.2781408813982901E-2; n = 1
# [15] = test system: FGFR1; conditions: read-out: apparent Kd; compound concentrations: 100 nM and 1000 nM (sheet 'Samples'), CATDS: 3.1616918928168397E-2; n = 1
# [16] = test system: FLT4; conditions: read-out: apparent Kd; compound concentrations: 100 nM and 1000 nM (sheet 'Samples'), CATDS: 7.7146870041813295E-2; n = 1
# [17] = test system: GSK3A; conditions: read-out: apparent Kd; compound concentrations: 100 nM and 1000 nM (sheet 'Samples'), CATDS: 2.5407151234935001E-2; n = 1
# [18] = test system: GSK3B; conditions: read-out: apparent Kd; compound concentrations: 100 nM and 1000 nM (sheet 'Samples'), CATDS: 2.45501369034281E-2; n = 1
# [19] = test system: IRAK1; conditions: read-out: apparent Kd; compound concentrations: 100 nM and 1000 nM (sheet 'Samples'), CATDS: 2.4333511791148201E-2; n = 1
# [20] = test system: MAP3K5; conditions: read-out: apparent Kd; compound concentrations: 100 nM and 1000 nM (sheet 'Samples'), CATDS: 2.5132787541446201E-2; n = 1
# [21] = test system: MAP3K6; conditions: read-out: apparent Kd; compound concentrations: 100 nM and 1000 nM (sheet 'Samples'), CATDS: 2.24428147169137E-2; n = 1
# [22] = test system: PAK4; conditions: read-out: apparent Kd; compound concentrations: 100 nM and 1000 nM (sheet 'Samples'), CATDS: 2.7893369435470699E-2; n = 1
# [23] = test system: PDGFRB; conditions: read-out: apparent Kd; compound concentrations: 100 nM and 1000 nM (sheet 'Samples'), CATDS: 2.3035756841704998E-2; n = 1
# [24] = test system: PLK4; conditions: read-out: apparent Kd; compound concentrations: 100 nM and 1000 nM (sheet 'Samples'), CATDS: 9.4443768096787298E-2; n = 1
# [25] = test system: PTK2; conditions: read-out: apparent Kd; compound concentrations: 100 nM and 1000 nM (sheet 'Samples'), CATDS: 0.104516847999243; n = 1
# [26] = test system: RET; conditions: read-out: apparent Kd; compound concentrations: 100 nM and 1000 nM (sheet 'Samples'), CATDS: 0.104878429822753; n = 1
# [27] = test system: SLK; conditions: read-out: apparent Kd; compound concentrations: 100 nM and 1000 nM (sheet 'Samples'), CATDS: 2.57372154872102E-2; n = 1
# [28] = test system: STK10; conditions: read-out: apparent Kd; compound concentrations: 100 nM and 1000 nM (sheet 'Samples'), CATDS: 4.1679333810588297E-2; n = 1
# [29] = test system: TEC; conditions: read-out: apparent Kd; compound concentrations: 100 nM and 1000 nM (sheet 'Samples'), CATDS: 3.46380925591862E-2; n = 1
# [30] = test system: TGFBR1; conditions: read-out: apparent Kd; compound concentrations: 100 nM and 1000 nM (sheet 'Samples'), CATDS: 3.4751131583425202E-2; n = 1
# [31] = test system: TNK1; conditions: read-out: apparent Kd; compound concentrations: 100 nM and 1000 nM (sheet 'Samples'), CATDS: 3.18258683294073E-2; n = 1
compound,measurement,setting,value
CC(=O)Nc1ccc2c(c1)C(c1ccccc1Cl)=Nc1c(n[nH]c1C)N2 [RO0281752-000],potency estimated from few doses,[1],151 nM
same,potency estimated from few doses,[2],121 nM
same,potency estimated from few doses,[3],1080 nM
same,potency estimated from few doses,[4],1320 nM
same,potency estimated from few doses,[5],658 nM
same,potency estimated from few doses,[6],1540 nM
same,potency estimated from few doses,[7],213 nM
same,potency estimated from few doses,[8],992 nM
same,potency estimated from few doses,[9],1260 nM
same,potency estimated from few doses,[10],1600 nM
same,potency estimated from few doses,[11],421 nM
same,potency estimated from few doses,[12],2020 nM
same,potency estimated from few doses,[13],1290 nM
same,potency estimated from few doses,[14],2090 nM
same,potency estimated from few doses,[15],772 nM
same,potency estimated from few doses,[16],136 nM
same,potency estimated from few doses,[17],1430 nM
same,potency estimated from few doses,[18],1600 nM
same,potency estimated from few doses,[19],1650 nM
same,potency estimated from few doses,[20],1480 nM
same,potency estimated from few doses,[21],2220 nM
same,potency estimated from few doses,[22],1080 nM
same,potency estimated from few doses,[23],2000 nM
same,potency estimated from few doses,[24],100 nM
same,potency estimated from few doses,[25],86.4 nM
same,potency estimated from few doses,[26],86 nM
same,potency estimated from few doses,[27],1370 nM
same,potency estimated from few doses,[28],413 nM
same,potency estimated from few doses,[29],620 nM
same,potency estimated from few doses,[30],615 nM
same,potency estimated from few doses,[31],760 nM
